Each structure is given as a SMILES string. Screen size: about 420,000 compounds; about 64,000 (15%) were called active. Roughly 27% stayed inconclusive and do not appear here. The call rests on the fitted dose curve; in most records, active means well fitted inhibition curve with a large enough effect; inconclusive means small, poorly fitted or top-dose-only effect; inactive means flat fitted curve, though single readings scatter. These entries were drawn from the full list. Entries that show only a call come without a potency.
Potency means the concentration at half of the fitted maximal effect.

A short description of this assay: qHTS for Inhibitors of human tyrosyl-DNA phosphodiesterase 1 (TDP1): qHTS in cells in absence of CPT. Further: nearly all actives have a fitted effect of over 55% in size. Particulars: DT40 Tdp1-/- hTDP1 cells, no CPT, ATP luminescence, 48 h; activity change, negative = growth inhibition: at 46.2 µM (top of the series). In a few lines: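 A cellular qHTS used chicken DT40 cells lacking endogenous Tdp1 but carrying stably transfected human TDP1. Compounds were applied without camptothecin, and cell growth kinetics were judged by ATP-dependent luminescence after ≥48 hr.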
Turning to `CC1(C)C(c2cccs2)=[N+]([O-])C2(CCCCC2=O)N1O` (configuration not stated), the Potency result is “inactive”.
As to `COC(=O)N1CCC[C@@]2(CCN(C(=O)NC(C)C)C2)C1`, the Potency entry was “inactive”.
Next, `Cc1csc(-c2nc3ccccc3n2C)n1`: 18.8 µM (active); `COc1ccc(Nc2nc(Cl)nc(NCc3ccco3)n2)cc1`: “inactive”.
Turning to `C[C@@H]1CN([C@@H](C)CO)C(=O)CCCn2nncc2CO[C@H]1CN(C)C(=O)Nc1ccc(C(F)(F)F)cc1`, the Potency result was “inactive”.
As for `CCOc1ccc(C(=O)NC(C(=O)NCc2ccccn2)C(C)C)cc1` (configuration not stated), the Potency entry was “inactive”.
The result for `COc1cc(OC)c(NC(=O)c2c3c(nn2C)-c2ccccc2SC3)cc1Cl` reads 16.4 µM (active); that for `CC1COc2ccccc2N1C(=O)c1ccc(F)cc1` (configuration not stated), “inactive”; that for `COc1ccc(N2C(=O)C3CCCN3C2c2cccc(OC)c2)cc1` (configuration not stated), “inactive”.
Next, `C=CCN(CC=C)S(=O)(=O)c1ccc(C(=O)Nc2sc3c(c2C(N)=O)CCCCC3)cc1`: 13 µM (active); `Cc1ccc(-c2csc(NC(=O)C3=COCCO3)n2)cc1C`: 4.11 µM (active).
In the case of `CC(C)N1CCc2c(sc(NC(=O)Cc3ccccc3)c2C#N)C1`, the Potency entry is “inactive”.
The result for `N#Cc1c(NC(=O)CCCl)sc2c1CCCCC2` reads 18.4 µM (active).
The result for `Cc1c(Nc2nc3ccccc3nc2NS(=O)(=O)c2cccs2)c(=O)n(-c2ccccc2)n1C` reads “inactive”; that for `CC(C)CNS(=O)(=O)c1ccc(C(=O)Nc2ccc3c(c2)OCO3)cc1`, “inactive”; that for `COC(=O)c1ccc(C2C(Oc3ccccc3C)C(=O)N2CCc2ccc(OC)c(OC)c2)cc1` (configuration not stated), 14.6 µM (active).
The result for `Cc1cccc(CN2CCN(Cc3cnn(-c4ccccc4F)c3)CC2CCO)n1` (configuration not stated) reads “inactive”; that for `O=C(/C=C\NCC(=O)c1ccccc1)c1ccccc1`, “inactive”.
As to `CCOC(=O)c1ccc2[nH]c(C)c(CN3CCN(C)CC3)c(=O)c2c1`, the Potency entry was “inactive”.
As for `CCCCN(C)CCNC(=O)CSCc1ccc(C)cc1`, the Potency result is “inactive”.
In the case of `O=C(CSc1ccccc1)Nc1nnc(/C=C/c2ccccc2)s1`, the Potency result was “inactive”.
The result for `COc1cccc(Nc2nnc(SCC(=O)N3CC(=O)Nc4ccccc43)s2)c1` reads “inactive”; that for `Cc1csc(NC(=O)c2ccc(C)s2)n1`, “inactive”.
Next, `COc1cc(OC)cc(C(=O)NCCc2csc3nc(-c4ccccc4F)nn23)c1`: “inactive”.
For `CC[C@]12c3[nH]c4ccc(OC)cc4c3CCN1C(=O)C(CC(=O)NCCN1CCOCC1)C[C@@H]2C(=O)N1CCN(C(=O)C2CC2)CC1` (some centres not stated), the Potency entry is “inactive”.
Next, `Cc1ccc(-c2ccc(=O)n(CC(=O)NCCCN3CCCCC3)n2)cc1`: “inactive”.
Next, `CC1(C(=O)NS(=O)(=O)Cc2cccc(Cl)c2)CCN1C(=O)Cc1ccc(Cl)cc1Cl` (configuration not stated): “inactive”; `CCn1c(C(O)c2cc(OC)ccc2OC)nc2ccccc21` (configuration not stated): “inactive”; `Cc1ccc(NC(=O)CCC(=O)N/N=C/c2ccco2)c(C)c1`: “inactive”.
As to `O=C(CSc1nnc(-c2ccncc2)n1-c1ccc(Cl)cc1)Nc1ccc(C(=O)O)cc1`, the Potency result was “inactive”.
As to `COc1ccc(CNc2nc(-c3ccccc3)nn2C(=O)c2ccccc2OC)cc1`, the Potency was 18.4 µM (active).
Next, `COc1ccc(-c2cc(C(=O)NCCCn3ccnc3)no2)cc1`: “inactive”.
In the case of `O=C(NC1CCN(Cc2ccccc2)CC1)c1ccccc1F`, the Potency entry was “inactive”.
The result for `CCCCOc1ccc(NC(=O)c2cc3c(n(-c4ccc(Cl)cc4)c2=O)CCCC3=O)cc1` reads “inactive”.
Next, `COc1ccc(C(=O)CSc2n[nH]c(N)n2)cc1`: “inactive”.
For the compound `COc1ccc(-c2nnc(SC(C)C#N)o2)cc1` (configuration not stated), the Potency entry is “inactive”.
The result for `COc1ccc(N(C)C(=O)C2CCN(S(=O)(=O)c3cc(Br)cc4c3N(C(C)=O)CC4)CC2)cc1` reads “inactive”; that for `CCCCn1c(SCC(=O)N2CCCC2=O)nc2cc(S(N)(=O)=O)ccc21`, “inactive”; that for `c1ccc(CN=C2Nc3ccccc3CS2)nc1`, “inactive”.
As to `CO/N=C/CC(=O)c1ccc(OC)cc1`, the Potency result is “inactive”.
Consider `CCOc1cccc(NC(=O)C2CCCN(S(=O)(=O)c3ccc(OC)cc3)C2)c1` (configuration not stated), for which the Potency is 23.1 µM (active).
Next, `O=c1oc2ccccc2c(CNc2ccccc2)c1[N+](=O)[O-]`: “inactive”; `CC(C)Cn1c(CCC(=O)O)ccc1-c1cccs1`: “inactive”.
The result for `COc1ccc(C(C(=O)NCc2ccccc2)N(Cc2cccs2)C(=O)c2cnccn2)cc1` (configuration not stated) reads 16.4 µM (active); that for `COc1ccc(NC(=O)CSc2nnc(-c3nnn(-c4ccc(F)cc4)c3C)o2)cc1`, “inactive”; that for `O=P(c1ccc2c(c1)OCCO2)(N1CCOCC1)N1CCOCC1`, “inactive”.
On to `COc1ccc(S(=O)(=O)N2CCN(C(=O)c3cc(C)oc3C)CC2)cc1`, for which the Potency result is “inactive”.
Next, `CCN1/C(=C/C(=S)Nc2ccccc2)Sc2ccccc21`: 4.11 µM (active); `Cc1cc(C)c(OCC(=O)N(Cc2cccs2)C2CCS(=O)(=O)C2)c(C)c1` (configuration not stated): “inactive”; `NC(=O)c1ccc(NC(=O)COC(=O)c2ccc([N+](=O)[O-])cc2)cc1`: “inactive”.
Next, `Cn1c(C(=O)Nc2cccc(C(F)(F)F)c2)cc2c(=O)n3ccccc3nc21`: 9.2 µM (active); `O=C(O)c1ccc(F)c(S(=O)(=O)Nc2ccccc2)c1`: “inactive”; `Cc1cccc(NC(=O)c2ccc([N+](=O)[O-])o2)c1`: 9.2 µM (active).
For the compound `CCOC(=O)c1cc(-c2nnc(-c3cc(OC)c(OC)c(OC)c3)o2)c(C)nc1C`, the Potency is 16.4 µM (active).
Next, `COc1ccc(-c2c(-c3cc(OC)cc(OC)c3)n(C)c3ccc(-c4ccn[nH]4)cc23)cc1`: 25.9 µM (active); `COc1ccc(C)cc1S(=O)(=O)N1CCN(S(=O)(=O)c2cc(C(=O)O)ccc2C)CC1`: “inactive”; `Cc1cc(NC(=O)CCC(=O)N(c2cccc(F)c2)C(C(=O)NC2CCCC2)c2ccncc2)no1` (configuration not stated): “inactive”.
Next, `O=C(COC(=O)CCC(=O)c1cccs1)NCc1ccco1`: “inactive”; `CCCN(C(=O)Cn1cc(S(=O)(=O)N2CCN(c3ccccc3F)CC2)c2ccccc2c1=O)c1cccc(C)c1`: 18.4 µM (active).
`Cc1ccc2[nH]cc(CCNC(=O)c3ccc([N+](=O)[O-])cc3)c2c1`: the Potency entry was “inactive”.
The result for `COc1ccc2cc(C(=O)NCC3CCCO3)[nH]c2c1` (configuration not stated) reads “inactive”; that for `Cc1ccc(C)c(N2CCN(S(=O)(=O)c3ccc4c(c3)oc(=O)n4C)CC2)c1`, “inactive”.
Next, `CC(C)(C)C(=O)Nc1ccc(C(=O)N/N=C/c2ccccc2OC(=O)c2ccc(Cl)cc2Cl)cc1`: 11.6 µM (active); `Cc1ccc(SCCC(=O)NC(C(C)C)C(C)C)cc1`: “inactive”.
The result for `O=C1c2ccccc2C(=O)N1CCCc1nc(-c2ccccc2)no1` reads “inactive”; that for `Cc1ccccc1C(=O)NCCN=C1NS(=O)(=O)c2ccccc21`, “inactive”.
For `Cc1ccc(S(=O)(=O)c2nnn3c2nc(N2CCN(c4ccccn4)CC2)c2ccccc23)cc1`, the Potency result was “inactive”.
Next, `CCOC(=O)C1CCN(C(=O)CN2C(=O)c3cccnc3Oc3ccc(C)cc32)CC1`: “inactive”.
With `CCc1ccc(N(C(=O)c2csnn2)C(C(=O)NC2CCCCC2)c2ccncc2)cc1` (configuration not stated), the Potency entry is “inactive”.
Next, `NS(=O)(=O)c1cccc(NC(=O)COC(=O)/C=C/c2ccco2)c1`: “inactive”.
Next, `CC(=O)c1cccc(NC(=O)N2CCCC2C(=O)NCCc2ccccc2)c1` (configuration not stated): “inactive”.
Next, `CC(C)Cc1nc(Cl)c(C#N)c2c1CCC2`: “inactive”.
On to `Cc1cc(Br)ccc1SCC(=O)OCC(=O)NCc1ccc2c(c1)OCO2`, for which the Potency result is “inactive”.
For the compound `Cc1ccc(C(=O)NCC(=O)NC2CC2)cc1`, the Potency result was “inactive”.
Next, `CCCCCCNCCn1cnc2c(N)ncnc21`: “inactive”; `CCOc1ccc(C2=CC(c3ccccc3)n3ncnc3N2)cc1` (configuration not stated): “inactive”.
`COc1cccc(C(=O)N/N=C(\C)c2cccc(NC(=O)c3ccc(F)cc3)c2)c1OC`: the Potency is 23.1 µM (active).
Next, `CC(C)(C)Cc1nnc(NC(=O)c2cc(-c3ccccc3)nc3ccccc23)s1`: “inactive”; `COc1cc2c(cc1/C=C1/NC(=O)N(c3ccccc3)C1=O)OCO2`: “inactive”.
Next, `Cc1ccsc1C(=O)OCC(=O)NCCc1ccccc1`: “inactive”; `Cc1csc2nc(COC(=O)c3ccc(NC(=O)COc4ccccc4F)cc3)cc(=O)n12`: 18.4 µM (active).
As for `CC1CC(C)CN(CCCNC(=O)Cn2ncc3c([nH]c4ccccc43)c2=O)C1` (configuration not stated), the Potency result was “inactive”.
Next, `O=C(Cn1ncn2nc(-c3cccs3)cc2c1=O)NCc1cccc(Br)c1`: “inactive”.
The result for `COc1ccc(C(CNC(=O)CSc2ccccc2)N2CCOCC2)cc1` (configuration not stated) reads “inactive”; that for `CCn1cc(-c2cc(C(=O)O)on2)c(C)n1`, “inactive”.
For `COc1ccc(CCNS(=O)(=O)c2cn(C)nc2C)cc1`, the Potency entry is “inactive”.
On to `CC(C)NC(=O)N1CC[C@@]2(CCCN(C(=O)c3cccc(F)c3)C2)C1`, for which the Potency entry was “inactive”.
The result for `CCOC(=O)N1CCN(C(=O)C2CC(c3ccc(F)cc3)=NO2)CC1` (configuration not stated) reads “inactive”; that for `CCCCCCCNc1ccc(/C=C/c2ccnc3ccccc23)cc1`, 10 µM (active); that for `O=S(=O)(c1ccc(F)cc1)n1ccc(-c2cnc(-c3ccccc3)s2)n1`, “inactive”.
Next, `Cc1ccc2nc(-c3cccnc3)c(NC3CCCC3)n2c1`: 20.6 µM (active); `COCc1c(N)c(C)nc(Cl)c1C#N`: “inactive”.
As to `O=C(NCc1cccc(Cl)c1)C1=CC=CN2CCS(=O)(=O)N=C12`, the Potency entry is “inactive”.
The result for `CCOc1ccc(C(=O)Nc2c3c(nn2-c2ccccc2)CS(=O)(=O)C3)cc1` reads “inactive”; that for `CCN1CCCC1Cn1cnc2c([nH]c3cc(OC)ccc32)c1=O` (configuration not stated), “inactive”.
Next, `CCN(CC(=O)NCc1cccs1)C(=O)c1ccc(OC)c(S(=O)(=O)N2CCOCC2)c1`: “inactive”.
The result for `O=C(NC1CCN(C(=S)NCc2ccco2)CC1)c1ccc(F)cc1` reads “inactive”.
Regarding `O=C1OCC2=C1C(c1ccccc1)CC(=O)N2c1cccc(F)c1` (configuration not stated), the Potency entry was “inactive”.
Next, `COCCCNC(=O)Cn1c(=O)n(Cc2ccccc2Cl)c(=O)c2cc(OC)c(OC)cc21`: “inactive”; `c1ccc(-c2ccc(OCCN3CCOCC3)cc2)cc1`: “inactive”; `COc1ccccc1NC(=O)c1ccc2nc(N3C(=O)CCC3=O)sc2c1`: “inactive”.
Next, `CCN1CCN(C(=O)C2CCCN(S(=O)(=O)c3ccc(OC)c(OC)c3)C2)CC1` (configuration not stated): “inactive”.

Values taken from PubChem BioAssay AID686978 (National Center for Advancing Translational Sciences (NCATS), 2013).
